Assay results reported in PubChem BioAssay (Tox21).
Values joined by “and” are separate entries in the source; they are usually repeats but may differ in a detail not shown here. Equal values may be shown once. Results filed as inconclusive are left out. More than one record can exist for a structure, and the calls need not agree. Active and inactive are the calls of the source. The call rests on the fitted dose curve.

Assay: Nuclear factor erythroid 2-related factor 2/antioxidant responsive element (Nrf2/ARE) small molecule agonists: luciferase reporter gene qHTS assay in human keratinocytes (AID 1919969); further: nearly all actives have a fitted effect of over 35% in size
Details: KeratinoSens HaCaT ARE-luciferase, luminescence, 24 h; series mostly up to 92.4 µM; activity, positive = activation: at the top concentration
Text: National Center for Advancing Translational Sciences [NCATS]
Division of Preclinical Innovation [DPI]
U.S. Environmental Protection Agency [EPA]
National Institutes of Environmental Health Sciences [NIEHS]
National Toxicology Program [NTP]
U.S. Food and Drug Administration [FDA]
Oxidative stress has been implicated in the pathogenesis of a variety of diseases ranging from cancer to neurodegeneration. The antioxidant response element (ARE) signaling pathway plays an important role in the amelioration of oxidative stress. The KeratinoSens (Givaudan, Switzerland) is an in vitro test method which quantifies luciferase induction as a measure of activation of Keap1-Nrf2-antioxidationt/electrophile response element (ARE) dependant pathway in HaCaT human keratinocytes stably transfected with a selectable plasmid. The KeratinoSens assay is a cell-based assay with a reporter cell line to detect potential skin sensitizers by their ability to induce the Nrf2/ARE-response. The activation of the report gene under culture conditions can be detected by ONE-Glo Luciferase Assay System (Promega, Madison, WI). This cell line has been used to screen the Tox21 10K compound library to identify agonists that induce oxidative stress. The cytotoxicity of the Tox21 compound library against the KS-ARE cell line was tested in parallel by measuring the cell viability using CellTiter- Fluor assay system (Promega, Madison, WI) in the same wells.
HaCaT derived cell line KeratinoSens were dispensed at 1,500 cells/5uL/well in 1536-well white wall/solid bottom plates using a Multidrop Combi (ThermoFisher Scientific, Waltham, MA) dispenser. After the assay plates were incubated at 37 C/5% CO2 for 5 h, 23 nL of compounds dissolved in DMSO, positive controls or DMSO only was transferred to the assay plate by a pintool workstation (Kalypsys, San Diego, CA). The plates were incubated at 37 C/5% CO2 for 23 h, followed by addition of 1uL/well of CellTiter-Fluor reagent into the assay plates using a Flying Reagent Dispenser (Aurora Discovery, San Diego, CA) for cell viability readout that measures cytotoxicity. After 1 h incubation at 37 C/5% CO2 the fluorescence intensity was measured using a ViewLux (PerkinElmer, Shelton, CT) plate reader. Then 4uL/well of One-Glo were added using a Flying Reagent Dispenser. After the plates were incubated at room temperature for 30 min, the luminescence intensity in the assay plates was measured using ViewLux plate reader.
On the % scale 0 is the no-effect control and ±100 the full control effect; potency means the concentration at half of the fitted maximal effect.

Row | Structure (SMILES) | activity, positive = activation | Potency
1 | N=C(N)c1ccc2cc(OC(=O)c3ccc(N=C(N)N)cc3)ccc2c1 | -7.13% [at 42.5 µM] (inactive) | –
2 | Cc1cccc(S(=O)(=O)O)c1C | 0.064% (inactive) | –
3 | OCCN1CCN(CCCN2c3ccccc3C=Cc3ccccc32)CC1 | -4.54% [at 42.5 µM] (inactive) | –
4 | CCCCCCCCCCCC(=O)OCC(C)OC(=O)CCCCC(=O)O (stereo not given) | -2.6% [at 42.5 µM] (inactive) | –
5 | COc1ccc(N)c(C)c1 | 4.17% (inactive) | –
6 | CC(=O)N1C[C@H](O)C[C@H]1C(=O)O | -8.62% [at 42.5 µM] (inactive) | –
7 | NC(=O)c1ccc([N+](=O)[O-])cc1 | 0.384% (inactive) | –
8 | COc1ccc(Br)c(C)c1 | -1.89% (inactive) | –
9 | Oc1ccc(Cl)cc1Sc1cc(Cl)ccc1O | – | 15.3 µM (active) and inactive
10 | C=CCCCCCCCCCCCC | 12% (inactive) | –
11 | OC[C@H]1O[C@@H](O[C@H]2[C@H](O)[C@@H](O)[C@H](O)O[C@@H]2CO)[C@H](O)[C@@H](O)[C@H]1O | 0.92% (inactive) | –
12 | CCOCCOCC | 1.57% (inactive) | –
13 | OCc1ccccc1 | – | inactive and 9.69 µM (active)
14 | CC(=O)OCCOCCOCCOC(C)=O | -4.03% (inactive) | –
15 | CN(C)N=Nc1ccccc1 | -10.6% (inactive) | –
16 | CC(C)C(=O)c1ccccc1 | -2.82% (inactive) | –
17 | C[N+](C)(C)CCO | – | inactive
18 | c1ccc(CCCc2ccncc2)cc1 | – | 48.6 µM (active)
19 | c1ccc2ncccc2c1 | 1.07% (inactive) | –
20 | Cc1cccc(N(C)C)c1 | 3.18% (inactive) | –

Row | Structure (SMILES) | activity, positive = activation | Potency
21 | CC(C)CC=O | -3.94% (inactive) | –
22 | O=C1CCCCC1 | – | inactive
23 | COC(=O)Nc1ccc(Cl)c(Cl)c1 | 2.95% (inactive) | –
24 | CN1CCCC1 | -2.01% (inactive) | –
25 | NCc1ccccc1Sc1ccccc1CO | -5.95% [at 42.5 µM] (inactive) | –
26 | OCC1(CO)COCOC1 | -5.3% (inactive) | –
27 | COC(=O)c1ccccc1C(=O)c1ccc(OCCN2CCCCC2)cc1 | -2.87% [at 42.5 µM] (inactive) | –
28 | COC(OC)OC | -8.34% (inactive) | –
29 | NCCN1CCNC1=O | 7.63% (inactive) | –
30 | c1coc(CNc2ncnc3nc[nH]c23)c1 | 0.444% (inactive) | –
31 | ClC/C=C\CCl | -2.66% (inactive) | –
32 | CCOc1cc(NC(C)=O)ccc1C(=O)OC | -1.97% [at 42.5 µM] (inactive) | –
33 | O=S(=O)(O)c1ccc(N=Nc2c(O)ccc3cc(S(=O)(=O)O)ccc23)cc1 | – | inactive
34 | CCCc1ccccc1 | -3.74% (inactive) | –
35 | OCC(O)CN1CCN(c2ccccc2)CC1 (stereo not given) | -1.11% [at 42.5 µM] (inactive) | –
36 | Nc1cccc2c1CN(C1CCC(=O)NC1=O)C2=O (stereo not given) | 5.83% [at 42.5 µM] (inactive) | –
37 | COc1ccccc1N=Nc1c(S(=O)(=O)O)cc2cc(S(=O)(=O)O)cc(NC(C)=O)c2c1O | -15.2% (inactive) | –
38 | CCn1cc(C(=O)O)c(=O)c2cc3c(cc21)OCO3 | -1.35% [at 19 µM] (inactive) | –
39 | CC(C)(CC(=O)O)C(=O)O | -6.53% (inactive) | –
40 | CCCO[Si](OCCC)(OCCC)OCCC | -8.54% (inactive) | –
